# PubChem BioAssay
# The source made the active and inactive calls. How the calls were made is not given here.
# Target: Pantothenate synthetase (Mycobacterium tuberculosis (strain ATCC 25618 / H37Rv)) (UniProt P9WIL5)
# Test: Coupled enzyme confirmation of inhibitors against recombinant Mtb PanC (AID 375);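 further: 0% = full reaction with vehicle and 100% = no enzyme background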
# Conditions: coupled enzyme assay; at 10 µM, hits give high values
# Chain of Pantothenate synthetase (Mycobacterium tuberculosis (strain ATCC 25618 / H37Rv)) (P9WIL5 whole entry, looked up): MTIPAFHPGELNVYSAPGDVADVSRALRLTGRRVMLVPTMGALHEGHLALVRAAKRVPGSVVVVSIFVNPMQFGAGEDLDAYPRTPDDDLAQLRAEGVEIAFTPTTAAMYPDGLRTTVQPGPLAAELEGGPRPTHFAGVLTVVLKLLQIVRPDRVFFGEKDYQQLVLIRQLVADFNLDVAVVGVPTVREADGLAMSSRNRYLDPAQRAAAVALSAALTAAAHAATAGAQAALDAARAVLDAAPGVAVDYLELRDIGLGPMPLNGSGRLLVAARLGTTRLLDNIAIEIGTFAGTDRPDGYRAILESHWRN
row,SMILES,inhibition
1,Cc1ccc(Cn2nnc3c(=O)[nH]c(C4CCN(C(=O)c5cccs5)CC4)nc32)cc1,0% (inactive)
2,CON(C)c1nc(Oc2ccc(=O)[nH]n2)nc(N(C)C)n1,1% (inactive)
3,N#CCSc1nc(-c2ccccc2)cs1,0% (inactive)
4,Cc1cc(C)n2c(SCCN3C(=O)c4ccccc4C3=O)nnc2n1,0% (inactive)
5,COc1cc(C(=O)N2CCC(c3nc(-c4cccnc4)no3)CC2)cc(OC)c1OC,0% (inactive)
6,Cc1cc(NS(=O)(=O)c2ccccc2)no1,1% (inactive)
7,CCOc1ccc(S(=O)(=O)NCC2CCCO2)c2cccnc12 (stereo not given),0% (inactive)
8,COc1cccc(N2CCN(Cc3nc(N)nc(Nc4ccccc4OC)n3)CC2)c1,0% (inactive)
9,c1ccc2c(Cn3ccnc3)c[nH]c2c1,0% (inactive)
10,Cn1cc(Cl)c(C(=O)NC2CCCC2)n1,6% (inactive)
11,Cc1noc(C)c1C(=O)N1CCN(C(=O)c2sc3cc(Cl)ccc3c2Cl)CC1,7% (inactive)
12,O=C(CN1C(=O)COCC1=O)N1CCOCC1,0% (inactive)
13,CCn1c(=N)n(CC(=O)C23CC4CC(CC(C4)C2)C3)c2ccccc21,0% (inactive)
14,Cn1nnc2cc(C(=O)N3CCCCCC3)ccc21,0% (inactive)
15,O=[n+]1cc(-c2ccc(F)cc2)n([O-])c2c1CCC2,0% (inactive)
16,Cc1c(NC(=O)c2ccc(COc3ccc4ccccc4c3)o2)c(=O)n(-c2ccccc2)n1C,0% (inactive)
17,CCOc1ccccc1N1CCN(c2nc3ccccc3nc2C(C#N)C(=O)OC)CC1 (stereo not given),5% (inactive)
18,Cc1nc(-c2ccc(NC(=O)c3cccs3)cc2)cs1,0% (inactive)
19,COCCNC(=O)CSc1nc(-c2ccc(OC)c(OC)c2)cc(C(F)(F)F)n1,2% (inactive)
20,COc1cc(SC)ccc1C(=O)Nc1ccon1,0% (inactive)

row,SMILES,inhibition
1,CCc1nc(SCC(=O)NCc2ccco2)c2c3c(sc2n1)CCCC3,4% (inactive)
2,CCOC(=O)C1=C(C)N(C)C(=O)NC1c1ccccc1OC (stereo not given),0% (inactive)
3,c1nnc(NC2=NCCCCC2)s1,0% (inactive)
4,CCN(C(=O)c1c(-c2ccccc2)noc1C)c1ccccc1,0% (inactive)
5,COCCN(Cc1cc2cc3c(cc2n2nnnc12)OCO3)C(=O)c1ccccc1F,2% (inactive)
6,O=C(c1csc2ccccc12)N1CCCCCC1,2% (inactive)
7,COC(=O)c1c(O)ccc(Oc2ccccc2)c1C(=O)OC,0% (inactive)
8,O=C(NCc1ccco1)C1CCN(S(=O)(=O)N2CCC3(CC2)OCCO3)CC1,0% (inactive)
9,C=CCn1c(SCC(=O)NCCCC)nc2scc(-c3ccco3)c2c1=O,0% (inactive)
10,Cc1cc(C)cc(NS(=O)(=O)c2ccc3[nH]c(=O)[nH]c3c2)c1,0% (inactive)
11,COc1ccc(C(=O)NCCn2ccc3ccccc32)c(OC)c1,5% (inactive)
12,O=C(NC1CCCCC1)N(Cc1ccc(F)cc1)Cc1nc2ccccc2c(=O)[nH]1,9% (inactive)
13,CCn1cc(C2=NCC(C)O2)c2ccccc21 (stereo not given),2% (inactive)
14,CCOC(=O)C1=C[C@]2(CC)CCCN3CCc4c(n1c1ccccc41)[C@@H]32,4% (inactive)
15,O=[n+]1c2c(n([O-])c3c1CCCC3)CCCC2,0% (inactive)
16,CCOc1ccccc1N(CC(=O)N1CCCCCC1)S(C)(=O)=O,0% (inactive)
17,CCOC(=O)N1CCC(NC(=O)Cn2ncc3c4ccccc4n(C)c3c2=O)CC1,5% (inactive)
18,O=S(=O)(Nc1cccc2ncccc12)c1cccs1,6% (inactive)
19,CN1C(=O)CC(C(=O)Nc2ccc(F)cc2)SC1=Nc1ccc2c(c1)OCO2 (stereo not given),0% (inactive)
20,CC(Oc1ccccc1)C(=O)Nc1ccc(S(=O)(=O)NCC2CCCO2)cc1 (stereo not given),1% (inactive)
